This passage reports outcome and AC50 results from PubChem BioAssay (EPA / NIEHS).

Values joined by “and” are separate entries in the source; they are usually repeats but may differ in a detail not shown here. Identical values can stand only once. Results filed as inconclusive are left out. The source holds several records for some structures; these can differ, active in one and inactive in another. Active and inactive are the calls of the source. Rule for the calls: active = hit-call score of the fitted dose curve at least 0.9, where 1 is the maximum; inconclusive = response in the unintended direction; inactive = score below 0.9.

A short description of assay [1]: ATG_M_19_XSP1: Attagene TRANS-FACTORIAL Multi-Species (XSP1) HepG2 Assay for M19 Transcription Factor (Internal Marker) (AID 2283798). The method in brief:
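HepG2 cells transiently transfected with multiplexed GAL4-UAS reporter units, dosed 24 h with 3 nM 6-alpha-fluorotestosterone present for partial AR stimulation. Reporter mRNA measured by RT-PCR with capillary electrophoresis; gain-of-signal fitted relative to DMSO.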

A short description of assay [2]: ATG_M_32_XSP1: Attagene TRANS-FACTORIAL Multi-Species (XSP1) HepG2 Assay for M32 Transcription Factor (Internal Marker) (AID 2283799). In a few lines: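 HepG2 cells transiently transfected with multi-species TRANS reporter units, dosed 24 h with 3 nM 6-alpha-fluorotestosterone present. Internal-marker reporter mRNA quantified by RT-PCR and capillary electrophoresis; positive-direction fit versus DMSO.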

The target of assay [3] is Peroxisome proliferator-activated receptor gamma (Homo sapiens) (UniProt P37231). Kind of assay: ATG_hPPARg_XSP1: Attagene TRANS-FACTORIAL Multi-Species (XSP1) HepG2 Assay for human Peroxisome Proliferator-activated Receptor gamma (PPARg) (AID 2283800). In a few lines:
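HepG2 cells transiently transfected with GAL4-UAS reporter units carrying chimeric NR-Gal4 proteins; 3 nM 6-alpha-fluorotestosterone present. After 24 h dosing, reporter mRNA quantified by RT-PCR and capillary electrophoresis; gain of signal relative to DMSO.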

Assay [4] concerns the target mouse Peroxisome Proliferator-activated Receptor gamma (PPARg), Pparg (gene 19016) (UniProt P37238). Kind of assay: ATG_mPPARg_XSP1: Attagene TRANS-FACTORIAL Multi-Species (XSP1) HepG2 Assay for mouse Peroxisome Proliferator-activated Receptor gamma (PPARg) (AID 2283802). In a few lines:
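HepG2 cells transiently transfected with GAL4-UAS reporter units driven by mouse PPARg–GAL4 chimera; 3 nM 6-alpha-fluorotestosterone present. After 24 h dosing, reporter mRNA quantified by RT-PCR, fluorescent labelling and capillary electrophoresis; gain of signal versus DMSO.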

In assay [5] the target is Nuclear receptor subfamily 1 group I member 2 (Mus musculus) (UniProt O54915). Briefly: ATG_mPXR_XSP1: Attagene TRANS-FACTORIAL Multi-Species (XSP1) HepG2 Assay for mouse Pregnane X Receptor (PXR) (AID 2283803). The method in brief: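 Transiently transfected HepG2 cells expressing a receptor-Gal4 chimera drive a GAL4-UAS reporter; 3 nM 6-alpha-fluorotestosterone included. Reporter mRNA read 24 h post-dose by RT-PCR and capillary electrophoresis; gain of signal relative to DMSO.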

Assay [6] concerns turtle Thyroid Hormone Receptor, alpha (TRa), gene 101949057. Kind of assay: ATG_trTRa_XSP1: Attagene TRANS-FACTORIAL Multi-Species (XSP1) HepG2 Assay for turtle Thyroid Hormone Receptor, alpha (TRa) (AID 2283806). The method in brief:
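HepG2 cells transiently transfected with GAL4-UAS reporter units and chimeric receptor-Gal4 constructs, with 3 nM 6-alpha-fluorotestosterone present. Reporter mRNA was quantified 24 h after dosing by RT-PCR, 6-FAM labelling and capillary electrophoresis; gain of signal versus DMSO.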

The target in assay [7] is zebrafish Thyroid Hormone Receptor alpha (TRa), thraa (gene 30670) (UniProt Q98867). Briefly: ATG_zfTRa_XSP1: Attagene TRANS-FACTORIAL Multi-Species (XSP1) HepG2 Assay for zebrafish Thyroid Hormone Receptor alpha (TRa) (AID 2283807). In a few lines:
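HepG2 cells transiently transfected with GAL4-UAS reporter units including a zebrafish TRa–Gal4 chimera, dosed 24 h with 3 nM 6-alpha-fluorotestosterone present. Reporter mRNA quantified by RT-PCR and capillary electrophoresis; gain versus DMSO.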

The target of assay [8] is Estrogen receptor beta (Homo sapiens) (UniProt Q92731). Briefly: ATG_hERb_XSP2: Attagene TRANS-FACTORIAL Multi-Species (XSP2) HepG2 Assay for human Estrogen Receptor (ERb) (AID 2283813).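 Note: actives raise reporter mRNA above DMSO so AC50 reflects agonist induction.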 The method in brief:
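HepG2 cells transiently transfected with GAL4-UAS reporter units and chimeric human ERb-Gal4, 24 h exposure. Reporter mRNA quantified by RT-PCR with FAM labelling, HpaI digestion and capillary electrophoresis; gain of signal versus DMSO.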

In assay [9] the target is GAL4 Transcription Factor (Internal Marker), GAL4 (gene 855828) (UniProt P04386). Kind of assay: ATG_GAL4_XSP2: Attagene TRANS-FACTORIAL Multi-Species (XSP2) HepG2 Assay for GAL4 Transcription Factor (Internal Marker) (AID 2283814).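 Note: GAL4 reporter mRNA background control in MRTU transfected cells not a receptor target.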 In a few lines: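 HepG2 cells transiently transfected with GAL4-UAS reporter units, stimulated with 3 nM 6-alpha-fluorotestosterone plus 1.5 nM norgestrel, dosed 24 h. Reporter mRNA by RT-PCR/capillary electrophoresis; gain-of-signal fit versus DMSO, background control.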

The target in assay [10] is zebrafish Estrogen Receptor (ER1), esr1 (gene 259252) (UniProt P57717). Kind of assay: ATG_zfER1_XSP2: Attagene TRANS-FACTORIAL Multi-Species (XSP2) HepG2 Assay for zebrafish Estrogen Receptor (ER1) (AID 2283816). In a few lines:
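HepG2 cells transiently transfected with a GAL4-UAS reporter and a chimeric zebrafish ER1-Gal4 construct, dosed 24 h. Reporter mRNA quantified by RT-PCR, labelling, HpaI digestion and capillary electrophoresis, relative to DMSO.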

The target of assay [11] is chicken Estrogen Receptor (ERa), ESR1 (gene 396099) (UniProt P06212). Kind of assay: ATG_chERa_XSP2: Attagene TRANS-FACTORIAL Multi-Species (XSP2) HepG2 Assay for chicken Estrogen Receptor (ERa) (AID 2283817).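 Note: actives raise reporter signal above DMSO so AC50 reflects ER activation.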 In a few lines:
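Transient MRTU transfection of HepG2 → 24 h chemical dosing → TriZol RNA, oligo(dT) RT → PCR, 6-FAM primer extension, HpaI digest → CE quantitation of chicken ERa-Gal4-driven reporter mRNA. Positive direction vs DMSO.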

The test system of assay [12] is zebrafish Estrogen Receptor (ER2a), gene 317734. Kind of assay: ATG_zfER2a_XSP2: Attagene TRANS-FACTORIAL Multi-Species (XSP2) HepG2 Assay for zebrafish Estrogen Receptor (ER2a) (AID 2283818).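 Note: hits raise reporter mRNA so AC50 reflects activation of zebrafish ER2a.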 In a few lines:
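HepG2 cells transiently transfected with GAL4-UAS reporter units and chimeric zebrafish ER2a-Gal4, exposed 24 h; medium contains 3 nM 6-alpha-fluorotestosterone and 1.5 nM norgestrel. Reporter mRNA quantified by RT-PCR, HpaI digestion, capillary electrophoresis; gain versus DMSO.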

In assay [13] the test system is zebrafish Peroxisome Proliferator-activated Receptor gamma (PPARg), gene 557037. Kind of assay: ATG_zfPPARg_XSP1: Attagene TRANS-FACTORIAL Multi-Species (XSP1) HepG2 Assay for zebrafish Peroxisome Proliferator-activated Receptor gamma (PPARg) (AID 2283801). The method in brief:
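HepG2 cells transiently transfected with GAL4-UAS reporter units including a zebrafish PPARg–GAL4 chimera, dosed 24 h with 3 nM 6-alpha-fluorotestosterone present. Reporter mRNA quantified by RT-PCR, FAM labelling, HpaI digestion and capillary electrophoresis; induction versus DMSO.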

Assay [14] addresses frog Thyroid hormone Receptor alpha (TRa), thra-a (gene 397942) (UniProt P15204). Briefly: ATG_frTRa_XSP1: Attagene TRANS-FACTORIAL Multi-Species (XSP1) HepG2 Assay for frog Thyroid hormone Receptor alpha (TRa) (AID 2283804). The method in brief:
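HepG2 cells transiently transfected with frog TRa-GAL4 chimeric reporter units, dosed 24 hr with 3 nM 6-alpha-fluorotestosterone present; reporter mRNA quantified by RT-PCR, fluorescent labelling and capillary electrophoresis, gain of signal versus DMSO.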

Assay [15] addresses human Thyroid hormone Receptor alpha (TRa), THRA (gene 7067) (UniProt P10827). Kind of assay: ATG_hTRa_XSP1: Attagene TRANS-FACTORIAL Multi-Species (XSP1) HepG2 Assay for human Thyroid hormone Receptor alpha (TRa) (AID 2283805). In a few lines:
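HepG2 cells transiently transfected with GAL4-UAS reporter units expressing chimeric NR-Gal4 proteins, dosed 24 hours with 3 nM 6-alpha-fluorotestosterone present. Reporter mRNA measured by RT-PCR and capillary electrophoresis; gain of signal fitted versus DMSO.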

The target of assay [16] is human Thyroid hormone Receptor beta (TRb), THRB (gene 7068) (UniProt P10828). Kind of assay: ATG_hTRb_XSP1: Attagene TRANS-FACTORIAL Multi-Species (XSP1) HepG2 Assay for human Thyroid hormone Receptor beta (TRb) (AID 2283808). In a few lines: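 HepG2 cells transiently transfected with reporter units driving GAL4-UAS reporters for chimeric NR-Gal4 proteins; 24 h chemical exposure with 3 nM 6-alpha-fluorotestosterone present. Reporter mRNA quantified by RT-PCR and capillary electrophoresis, gain of signal versus DMSO.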

In assay [17] the target is zebrafish Thyroid Hormone Receptor beta (TRb), thrb (gene 30607) (UniProt Q9PVE4). Kind of assay: ATG_zfTRb_XSP1: Attagene TRANS-FACTORIAL Multi-Species (XSP1) HepG2 Assay for zebrafish Thyroid Hormone Receptor beta (TRb) (AID 2283809). In a few lines:
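HepG2 cells transiently transfected with multiplexed GAL4-UAS reporter units expressing chimeric zebrafish TRb–Gal4. Dosed 24 h with 3 nM 6-alpha-fluorotestosterone present; reporter mRNA measured by RT-PCR, HpaI digestion and capillary electrophoresis; gain of signal versus DMSO.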

Assay [18] can be described thus: ATG_XTT_Cytotoxicity_XSP1: Cytotoxicity Assessment in the Attagene TRANS-FACTORIAL Multi-Species (XSP1) HepG2 Assay (AID 2283810). The method in brief: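 XTT viability readout taken at 24 hours post-dosing in HepG2 liver cells co-treated with 3 nM 6-alpha-fluorotestosterone. Signal loss relative to DMSO controls reflects cytotoxicity.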
Assay [19] can be described thus: ATG_M_06_XSP2: Attagene TRANS-FACTORIAL Multi-Species (XSP2) HepG2 Assay for M06 Transcription Factor (Internal Marker) (AID 2283811).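 Note: hits are increases in signal above the DMSO baseline.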 The method in brief:
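HepG2, multiplexed reporter transfection; 24 h dosing; AR stimulated with 3 nM 6-alpha-fluorotestosterone + 1.5 nM norgestrel; RNA → RT-PCR → 6-FAM primer extension → HpaI → CE. Positive direction vs DMSO.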

The subject of assay [20] is turtle Androgen Receptor (AR), gene 101947425. Kind of assay: ATG_trAR_XSP2: Attagene TRANS-FACTORIAL Multi-Species (XSP2) HepG2 Assay for turtle Androgen Receptor (AR) (AID 2283815). In a few lines:
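HepG2 cells transiently transfected with GAL4-UAS reporter units for chimeric NR-Gal4 receptors; 24 h dosing in presence of 3 nM 6-alpha-fluorotestosterone and 1.5 nM norgestrel. Reporter mRNA by RT-PCR and capillary electrophoresis, gain of signal versus DMSO.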

Sequence of chicken Estrogen Receptor (ERa), ESR1 (gene 396099) (P06212 whole entry, looked up, the tested form may be a part): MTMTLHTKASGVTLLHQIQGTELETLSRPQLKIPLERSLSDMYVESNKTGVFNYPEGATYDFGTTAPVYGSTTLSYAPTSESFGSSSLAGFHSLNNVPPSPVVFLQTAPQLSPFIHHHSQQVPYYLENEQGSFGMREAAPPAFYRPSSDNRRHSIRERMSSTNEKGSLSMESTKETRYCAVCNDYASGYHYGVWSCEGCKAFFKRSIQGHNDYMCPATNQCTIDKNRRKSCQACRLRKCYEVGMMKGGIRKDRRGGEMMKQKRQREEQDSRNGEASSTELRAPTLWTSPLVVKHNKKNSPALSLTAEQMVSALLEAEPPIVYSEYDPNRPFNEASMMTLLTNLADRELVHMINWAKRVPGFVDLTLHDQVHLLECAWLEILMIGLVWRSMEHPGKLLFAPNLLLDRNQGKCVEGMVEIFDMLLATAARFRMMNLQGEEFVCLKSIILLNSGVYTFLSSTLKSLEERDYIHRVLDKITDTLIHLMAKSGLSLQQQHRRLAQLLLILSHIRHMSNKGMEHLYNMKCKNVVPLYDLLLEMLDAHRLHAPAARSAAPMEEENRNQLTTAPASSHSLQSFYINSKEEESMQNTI
Sequence of Estrogen receptor beta (Homo sapiens) (Q92731 whole entry, looked up, the tested form may be a part): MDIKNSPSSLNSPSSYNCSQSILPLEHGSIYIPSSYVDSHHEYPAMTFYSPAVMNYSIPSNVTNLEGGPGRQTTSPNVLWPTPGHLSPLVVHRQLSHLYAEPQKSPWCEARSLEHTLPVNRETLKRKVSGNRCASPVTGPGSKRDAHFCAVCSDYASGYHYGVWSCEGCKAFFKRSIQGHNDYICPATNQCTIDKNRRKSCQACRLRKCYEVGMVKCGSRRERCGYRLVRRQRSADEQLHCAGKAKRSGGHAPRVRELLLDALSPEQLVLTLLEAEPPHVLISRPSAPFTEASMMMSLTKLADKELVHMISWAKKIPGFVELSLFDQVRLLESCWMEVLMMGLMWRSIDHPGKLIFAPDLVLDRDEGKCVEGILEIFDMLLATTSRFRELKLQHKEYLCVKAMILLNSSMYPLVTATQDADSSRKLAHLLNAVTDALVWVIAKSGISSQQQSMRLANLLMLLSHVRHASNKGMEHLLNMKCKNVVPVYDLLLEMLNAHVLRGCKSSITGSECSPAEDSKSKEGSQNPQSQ
Sequence of Peroxisome proliferator-activated receptor gamma (Homo sapiens) (P37231 whole entry, looked up, the tested form may be a part): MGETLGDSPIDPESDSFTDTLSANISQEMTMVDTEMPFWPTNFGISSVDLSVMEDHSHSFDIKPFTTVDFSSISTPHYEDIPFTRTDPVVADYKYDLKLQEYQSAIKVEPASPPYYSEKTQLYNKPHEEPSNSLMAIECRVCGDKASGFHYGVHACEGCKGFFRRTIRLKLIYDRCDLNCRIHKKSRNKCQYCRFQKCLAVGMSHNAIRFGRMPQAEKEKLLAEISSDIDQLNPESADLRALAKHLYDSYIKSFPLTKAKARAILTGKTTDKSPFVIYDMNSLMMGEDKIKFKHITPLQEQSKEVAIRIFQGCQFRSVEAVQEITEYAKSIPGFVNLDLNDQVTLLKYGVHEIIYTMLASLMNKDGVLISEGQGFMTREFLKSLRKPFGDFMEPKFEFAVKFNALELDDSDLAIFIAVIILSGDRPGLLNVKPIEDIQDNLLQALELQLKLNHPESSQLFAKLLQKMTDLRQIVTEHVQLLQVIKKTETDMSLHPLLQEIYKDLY
Sequence of mouse Peroxisome Proliferator-activated Receptor gamma (PPARg), Pparg (gene 19016) (P37238 whole entry, looked up, the tested form may be a part): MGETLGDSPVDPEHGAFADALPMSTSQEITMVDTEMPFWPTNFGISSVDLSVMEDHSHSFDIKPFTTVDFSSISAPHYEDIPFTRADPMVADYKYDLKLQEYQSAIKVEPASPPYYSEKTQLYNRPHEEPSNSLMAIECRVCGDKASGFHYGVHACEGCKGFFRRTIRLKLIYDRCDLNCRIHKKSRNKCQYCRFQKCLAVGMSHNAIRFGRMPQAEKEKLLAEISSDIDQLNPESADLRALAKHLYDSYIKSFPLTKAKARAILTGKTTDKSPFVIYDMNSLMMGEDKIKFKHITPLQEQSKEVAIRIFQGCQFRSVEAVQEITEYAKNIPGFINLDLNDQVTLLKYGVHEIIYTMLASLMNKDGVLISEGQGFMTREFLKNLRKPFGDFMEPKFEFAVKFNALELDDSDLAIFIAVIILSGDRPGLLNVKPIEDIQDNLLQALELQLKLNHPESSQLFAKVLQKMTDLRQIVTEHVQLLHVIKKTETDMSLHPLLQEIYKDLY
Sequence of Nuclear receptor subfamily 1 group I member 2 (Mus musculus) (O54915 whole entry, looked up, the tested form may be a part): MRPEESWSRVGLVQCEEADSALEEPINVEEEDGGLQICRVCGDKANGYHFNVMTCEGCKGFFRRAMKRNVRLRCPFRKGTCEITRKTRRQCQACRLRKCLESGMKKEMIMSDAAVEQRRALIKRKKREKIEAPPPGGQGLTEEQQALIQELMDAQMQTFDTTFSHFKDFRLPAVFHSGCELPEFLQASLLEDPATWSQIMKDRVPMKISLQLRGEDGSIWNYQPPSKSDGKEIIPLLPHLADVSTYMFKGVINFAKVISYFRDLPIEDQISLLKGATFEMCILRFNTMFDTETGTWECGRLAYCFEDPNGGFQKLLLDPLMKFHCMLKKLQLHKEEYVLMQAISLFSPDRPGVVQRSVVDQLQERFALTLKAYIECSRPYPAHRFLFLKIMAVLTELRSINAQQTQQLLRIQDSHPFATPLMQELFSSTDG
Sequence of zebrafish Estrogen Receptor (ER1), esr1 (gene 259252) (P57717 whole entry, looked up, the tested form may be a part): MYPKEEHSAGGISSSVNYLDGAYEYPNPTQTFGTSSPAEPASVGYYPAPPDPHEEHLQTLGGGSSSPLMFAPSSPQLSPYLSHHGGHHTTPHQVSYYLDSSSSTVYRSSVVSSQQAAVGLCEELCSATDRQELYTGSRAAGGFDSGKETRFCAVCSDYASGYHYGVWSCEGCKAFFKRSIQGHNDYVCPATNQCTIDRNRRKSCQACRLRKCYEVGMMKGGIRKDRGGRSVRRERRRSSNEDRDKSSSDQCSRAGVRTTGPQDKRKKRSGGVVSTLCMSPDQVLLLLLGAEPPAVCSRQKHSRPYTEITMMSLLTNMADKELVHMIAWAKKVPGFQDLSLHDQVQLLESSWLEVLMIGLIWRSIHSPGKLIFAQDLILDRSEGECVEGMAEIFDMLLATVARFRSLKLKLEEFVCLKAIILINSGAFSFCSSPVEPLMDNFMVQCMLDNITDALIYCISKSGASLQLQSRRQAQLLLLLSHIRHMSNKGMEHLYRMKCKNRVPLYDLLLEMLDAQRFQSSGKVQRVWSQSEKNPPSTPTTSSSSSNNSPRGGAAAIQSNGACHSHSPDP
Sequence of human Thyroid hormone Receptor beta (TRb), THRB (gene 7068) (P10828 whole entry, looked up, the tested form may be a part): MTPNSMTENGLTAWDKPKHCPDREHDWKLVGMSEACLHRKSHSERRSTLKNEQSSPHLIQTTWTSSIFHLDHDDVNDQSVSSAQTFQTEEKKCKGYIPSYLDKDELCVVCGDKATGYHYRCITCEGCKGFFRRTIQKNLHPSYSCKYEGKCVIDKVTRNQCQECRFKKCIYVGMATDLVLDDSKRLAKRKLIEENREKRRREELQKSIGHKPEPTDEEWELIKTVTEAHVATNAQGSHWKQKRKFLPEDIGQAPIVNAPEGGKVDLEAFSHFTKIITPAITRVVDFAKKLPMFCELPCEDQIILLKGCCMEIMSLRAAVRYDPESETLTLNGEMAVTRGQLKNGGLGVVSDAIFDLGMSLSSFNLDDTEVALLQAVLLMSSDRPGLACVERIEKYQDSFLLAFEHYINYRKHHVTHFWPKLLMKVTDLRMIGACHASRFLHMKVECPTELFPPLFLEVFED
Sequence of zebrafish Thyroid Hormone Receptor beta (TRb), thrb (gene 30607) (Q9PVE4 whole entry, looked up, the tested form may be a part): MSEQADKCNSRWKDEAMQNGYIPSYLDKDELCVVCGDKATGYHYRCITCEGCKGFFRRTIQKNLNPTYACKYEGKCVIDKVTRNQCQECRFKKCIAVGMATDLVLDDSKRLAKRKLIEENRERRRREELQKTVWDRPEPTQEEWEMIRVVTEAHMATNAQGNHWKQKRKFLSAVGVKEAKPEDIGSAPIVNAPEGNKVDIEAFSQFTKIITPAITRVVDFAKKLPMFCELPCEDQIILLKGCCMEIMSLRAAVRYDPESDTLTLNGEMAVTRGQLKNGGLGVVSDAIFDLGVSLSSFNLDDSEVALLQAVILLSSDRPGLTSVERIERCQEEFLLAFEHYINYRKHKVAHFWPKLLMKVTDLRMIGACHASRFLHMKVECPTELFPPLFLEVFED
Sequence of GAL4 Transcription Factor (Internal Marker), GAL4 (gene 855828) (P04386 whole entry, looked up, the tested form may be a part): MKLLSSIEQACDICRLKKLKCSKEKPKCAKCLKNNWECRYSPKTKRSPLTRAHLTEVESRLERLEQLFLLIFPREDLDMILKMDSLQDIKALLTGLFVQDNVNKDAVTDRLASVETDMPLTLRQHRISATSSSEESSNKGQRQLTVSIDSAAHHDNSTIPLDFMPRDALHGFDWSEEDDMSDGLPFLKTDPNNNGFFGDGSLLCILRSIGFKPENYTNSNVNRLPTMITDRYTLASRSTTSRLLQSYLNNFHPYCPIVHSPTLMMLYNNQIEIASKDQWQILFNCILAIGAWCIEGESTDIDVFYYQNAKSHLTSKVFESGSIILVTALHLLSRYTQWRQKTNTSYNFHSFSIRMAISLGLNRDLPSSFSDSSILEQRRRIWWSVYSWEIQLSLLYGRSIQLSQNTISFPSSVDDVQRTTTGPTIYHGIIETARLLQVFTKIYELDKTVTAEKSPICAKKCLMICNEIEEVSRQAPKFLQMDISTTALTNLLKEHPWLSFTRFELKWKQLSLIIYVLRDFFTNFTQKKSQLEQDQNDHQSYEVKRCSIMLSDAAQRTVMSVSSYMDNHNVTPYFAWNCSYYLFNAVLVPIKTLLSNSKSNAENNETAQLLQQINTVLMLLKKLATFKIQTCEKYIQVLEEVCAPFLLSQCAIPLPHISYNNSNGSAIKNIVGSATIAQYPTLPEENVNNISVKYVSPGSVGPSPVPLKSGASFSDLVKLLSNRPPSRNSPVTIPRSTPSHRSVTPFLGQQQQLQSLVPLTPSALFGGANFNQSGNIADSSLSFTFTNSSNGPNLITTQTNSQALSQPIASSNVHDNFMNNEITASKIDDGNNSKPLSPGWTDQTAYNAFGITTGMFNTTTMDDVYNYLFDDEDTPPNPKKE

Regarding `Cc1c(COC(=O)[C@@H]2[C@H](/C=C(\Cl)C(F)(F)F)C2(C)C)cccc1-c1ccccc1`, the molecule was called inactive in [1], in assay [2], in assay [3], in assay [6], in [7] and in assay [8]. For the same molecule, the molecule was called inactive in [9], in assay [10] and in assay [12]. Besides, the AC50 (in general, the concentration at which the activity in the assay is half-maximal) in assay [4] was 42.5 µM (active); in [5], 2.23 µM (active); in assay [11] it was 30.5 µM (active).

As to `CCN(CC)C(=O)C(C)Oc1cccc2ccccc12` (configuration not stated), the AC50 in assay [3] is 48.4 µM (active); in assay [4], 20.7 µM (active); in assay [5] it was 1.27 µM (active); in [11], 7.35 µM (active). The result in assay [13], in assay [14], in assay [15], in [6], in assay [16] and in assay [17] was inactive. Also, the call in assay [18], in assay [19], in [8], in [10] and in assay [12] was inactive.

Regarding `N#Cc1c[nH]cc1-c1cccc2c1OC(F)(F)O2`, in assay [19], the call was inactive. For the same molecule, the AC50 in assay [10] was 25.9 µM (active); in assay [11] it was 1.68 µM (active) and 2.04 µM (active); in [12] it was 25.8 µM (active) and 2.71 µM (active).

For `C=C(C)CN(CC)c1c([N+](=O)[O-])cc(C(F)(F)F)cc1[N+](=O)[O-]`, the result in [19], in [8], in assay [10] and in [12] was inactive. Besides, in assay [11], the AC50 is 11 µM (active) and 28.2 µM (active).

Consider `CC1(C)C(C=C(Cl)Cl)C1C(=O)OC(C#N)c1cccc(Oc2ccccc2)c1` (configuration not stated), for which the molecule was called inactive in assay [1], in assay [2], in [6], in [16], in assay [17] and in [19]. Also, the outcome in assay [8], in assay [20] and in assay [12] was inactive. Moreover, the concentration at half-maximal activity (AC50) in assay [3] is 4.23 µM (active); in [13], 3.54 µM (active); in [4], 13.5 µM (active); in assay [5], 0.579 µM (active); in assay [11], 22.8 µM (active).

Consider `COP(=S)(OC)SCn1nnc2ccccc2c1=O`, for which the molecule was called inactive in assay [19], in assay [8], in assay [9], in [10], in [11] and in [12]. In [11], the AC50 was 21.7 µM (active).
